One may read the residual activity as the signal under treatment as a percentage of the control signal.

Data on 1 compound can be found in ChEMBL document CHEMBL2218924, “A broad activity screen in support of a chemogenomic map for kinase signalling research and drug discovery” (Biochem J, 2013).

For experiment [1], the target named is T1, Serine/threonine-protein kinase TBK1 (Homo sapiens) (UniProt Q9UHD2).
T1 sequence (whole entry): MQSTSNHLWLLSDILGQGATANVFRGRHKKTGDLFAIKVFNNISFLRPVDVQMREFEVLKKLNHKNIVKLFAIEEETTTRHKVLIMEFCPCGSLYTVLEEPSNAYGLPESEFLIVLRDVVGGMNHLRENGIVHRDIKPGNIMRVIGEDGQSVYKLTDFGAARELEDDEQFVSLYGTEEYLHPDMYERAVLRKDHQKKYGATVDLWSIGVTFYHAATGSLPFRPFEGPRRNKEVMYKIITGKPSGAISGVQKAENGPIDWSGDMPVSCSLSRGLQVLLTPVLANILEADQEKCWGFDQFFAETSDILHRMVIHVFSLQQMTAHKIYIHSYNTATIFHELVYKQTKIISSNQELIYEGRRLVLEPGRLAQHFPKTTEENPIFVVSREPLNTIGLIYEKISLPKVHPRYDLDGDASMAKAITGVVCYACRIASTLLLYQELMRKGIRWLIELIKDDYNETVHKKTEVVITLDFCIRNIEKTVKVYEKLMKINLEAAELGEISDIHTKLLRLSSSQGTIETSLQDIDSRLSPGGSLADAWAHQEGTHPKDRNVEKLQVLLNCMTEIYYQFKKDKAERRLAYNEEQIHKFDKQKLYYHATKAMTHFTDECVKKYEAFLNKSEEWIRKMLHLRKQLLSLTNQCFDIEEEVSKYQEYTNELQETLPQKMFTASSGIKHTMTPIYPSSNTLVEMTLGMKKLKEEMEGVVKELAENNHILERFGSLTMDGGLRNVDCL
The conditions noted are these: at 10 µM.

In experiment [2] the target is T2, TGF-beta receptor type-1 (Homo sapiens) (UniProt P36897).
T2 sequence (whole entry): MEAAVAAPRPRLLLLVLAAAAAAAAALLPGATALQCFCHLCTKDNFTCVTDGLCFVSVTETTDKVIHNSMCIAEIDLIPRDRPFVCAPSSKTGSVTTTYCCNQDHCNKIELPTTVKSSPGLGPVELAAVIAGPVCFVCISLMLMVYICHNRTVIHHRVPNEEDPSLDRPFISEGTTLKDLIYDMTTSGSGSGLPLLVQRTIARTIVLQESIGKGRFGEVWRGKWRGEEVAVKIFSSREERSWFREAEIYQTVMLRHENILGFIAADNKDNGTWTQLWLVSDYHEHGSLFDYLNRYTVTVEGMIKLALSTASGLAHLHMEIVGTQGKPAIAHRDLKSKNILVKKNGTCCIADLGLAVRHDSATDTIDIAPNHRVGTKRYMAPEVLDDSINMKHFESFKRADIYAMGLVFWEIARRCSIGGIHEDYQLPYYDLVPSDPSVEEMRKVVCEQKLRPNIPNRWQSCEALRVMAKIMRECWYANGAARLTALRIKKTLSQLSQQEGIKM
The settings on record: at 1 µM.

The target of experiment [3] is T2, TGF-beta receptor type-1 (Homo sapiens). The conditions noted are these: at 10 µM.
Experiment [4] deals with Insulin-like growth factor 1 receptor (Homo sapiens) (UniProt P08069). The settings on record: at 1 µM.
Chain of Insulin-like growth factor 1 receptor (Homo sapiens) (P08069 31-736 limits assumed): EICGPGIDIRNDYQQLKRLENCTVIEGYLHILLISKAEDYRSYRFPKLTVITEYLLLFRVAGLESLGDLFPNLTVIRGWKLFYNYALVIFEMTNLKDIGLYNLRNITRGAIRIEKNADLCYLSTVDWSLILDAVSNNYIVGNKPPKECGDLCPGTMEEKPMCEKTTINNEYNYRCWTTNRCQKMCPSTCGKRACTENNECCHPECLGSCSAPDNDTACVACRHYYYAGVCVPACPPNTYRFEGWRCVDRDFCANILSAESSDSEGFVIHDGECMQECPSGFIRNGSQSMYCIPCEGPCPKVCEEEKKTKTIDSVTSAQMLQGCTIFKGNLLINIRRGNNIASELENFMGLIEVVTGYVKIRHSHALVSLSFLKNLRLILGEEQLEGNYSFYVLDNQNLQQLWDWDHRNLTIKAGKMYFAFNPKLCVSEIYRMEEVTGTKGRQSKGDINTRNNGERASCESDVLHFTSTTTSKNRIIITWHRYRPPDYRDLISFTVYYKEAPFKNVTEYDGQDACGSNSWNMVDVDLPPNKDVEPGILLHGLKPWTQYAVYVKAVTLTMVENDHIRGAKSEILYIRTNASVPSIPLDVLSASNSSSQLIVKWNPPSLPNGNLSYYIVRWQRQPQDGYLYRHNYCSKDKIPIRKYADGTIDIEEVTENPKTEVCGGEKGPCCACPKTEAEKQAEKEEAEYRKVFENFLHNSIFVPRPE
Chain of Insulin-like growth factor 1 receptor (Homo sapiens) (P08069 741-1367 limits assumed): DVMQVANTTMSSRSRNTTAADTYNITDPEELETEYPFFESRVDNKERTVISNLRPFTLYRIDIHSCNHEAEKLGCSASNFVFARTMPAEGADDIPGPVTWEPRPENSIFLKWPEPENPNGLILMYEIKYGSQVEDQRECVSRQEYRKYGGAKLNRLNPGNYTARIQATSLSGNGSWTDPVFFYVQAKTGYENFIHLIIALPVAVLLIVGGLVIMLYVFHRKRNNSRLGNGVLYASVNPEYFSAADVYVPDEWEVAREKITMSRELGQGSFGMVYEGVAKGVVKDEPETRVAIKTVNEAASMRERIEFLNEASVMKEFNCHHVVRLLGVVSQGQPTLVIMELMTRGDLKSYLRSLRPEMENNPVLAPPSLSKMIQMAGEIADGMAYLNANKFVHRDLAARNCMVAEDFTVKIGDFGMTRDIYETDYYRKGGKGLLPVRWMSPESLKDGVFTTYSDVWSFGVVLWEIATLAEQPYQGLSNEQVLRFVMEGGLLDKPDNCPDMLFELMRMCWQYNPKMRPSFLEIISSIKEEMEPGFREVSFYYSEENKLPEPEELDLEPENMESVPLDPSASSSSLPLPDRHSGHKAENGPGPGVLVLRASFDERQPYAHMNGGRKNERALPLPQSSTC
The target is the same in experiment [5]. The conditions noted are these: at 10 µM.
For experiment [6], the target named is T3, Inhibitor of nuclear factor kappa-B kinase subunit alpha (Homo sapiens) (UniProt O15111).
T3 sequence (whole entry): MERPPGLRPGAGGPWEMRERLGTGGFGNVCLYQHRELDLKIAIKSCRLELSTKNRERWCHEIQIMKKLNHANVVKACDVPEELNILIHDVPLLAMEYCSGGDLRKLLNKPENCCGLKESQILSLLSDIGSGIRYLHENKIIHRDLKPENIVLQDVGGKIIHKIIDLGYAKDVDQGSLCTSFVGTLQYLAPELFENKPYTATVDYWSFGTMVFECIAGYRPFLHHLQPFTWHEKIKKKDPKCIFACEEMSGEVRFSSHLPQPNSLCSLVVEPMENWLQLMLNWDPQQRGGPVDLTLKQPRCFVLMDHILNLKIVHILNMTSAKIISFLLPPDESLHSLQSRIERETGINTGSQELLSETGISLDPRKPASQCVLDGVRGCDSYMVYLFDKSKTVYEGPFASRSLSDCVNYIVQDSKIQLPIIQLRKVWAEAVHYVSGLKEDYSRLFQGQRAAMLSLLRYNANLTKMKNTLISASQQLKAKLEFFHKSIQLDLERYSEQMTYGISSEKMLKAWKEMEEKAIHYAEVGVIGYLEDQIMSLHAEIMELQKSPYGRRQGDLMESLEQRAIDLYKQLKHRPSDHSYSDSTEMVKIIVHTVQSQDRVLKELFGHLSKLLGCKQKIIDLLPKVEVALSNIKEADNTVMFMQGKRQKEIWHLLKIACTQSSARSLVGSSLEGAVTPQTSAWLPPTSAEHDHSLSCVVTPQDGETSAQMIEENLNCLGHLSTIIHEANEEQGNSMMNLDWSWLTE
The settings on record: at 1 µM.

The target of experiment [7] is T3, Inhibitor of nuclear factor kappa-B kinase subunit alpha (Homo sapiens). The settings on record: at 10 µM.
In experiment [8] the target is T4, Inhibitor of nuclear factor kappa-B kinase subunit beta (Homo sapiens) (UniProt O14920).
T4 sequence (whole entry): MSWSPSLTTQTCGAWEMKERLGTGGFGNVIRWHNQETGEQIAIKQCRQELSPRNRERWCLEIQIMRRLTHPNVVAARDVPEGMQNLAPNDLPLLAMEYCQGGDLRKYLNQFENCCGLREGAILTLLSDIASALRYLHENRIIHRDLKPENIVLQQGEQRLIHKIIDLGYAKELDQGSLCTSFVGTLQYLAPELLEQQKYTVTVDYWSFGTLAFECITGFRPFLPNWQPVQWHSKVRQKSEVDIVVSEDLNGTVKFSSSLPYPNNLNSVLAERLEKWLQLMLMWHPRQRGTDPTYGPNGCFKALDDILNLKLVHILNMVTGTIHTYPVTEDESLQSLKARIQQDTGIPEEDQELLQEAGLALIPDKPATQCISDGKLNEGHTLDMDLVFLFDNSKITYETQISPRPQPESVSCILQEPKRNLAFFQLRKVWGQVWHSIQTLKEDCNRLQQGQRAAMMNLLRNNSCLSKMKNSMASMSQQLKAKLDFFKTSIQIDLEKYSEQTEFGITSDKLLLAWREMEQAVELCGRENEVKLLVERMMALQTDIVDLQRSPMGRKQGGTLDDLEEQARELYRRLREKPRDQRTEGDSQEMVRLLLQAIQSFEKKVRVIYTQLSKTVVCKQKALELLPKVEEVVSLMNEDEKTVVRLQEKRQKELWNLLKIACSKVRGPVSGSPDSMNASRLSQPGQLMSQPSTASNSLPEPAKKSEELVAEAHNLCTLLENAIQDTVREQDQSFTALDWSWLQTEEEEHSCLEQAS
The settings on record: at 10 µM.

The target of experiment [9] is Insulin receptor (Homo sapiens) (UniProt P06213). The settings on record: at 1 µM.
Chain of Insulin receptor (Homo sapiens) (P06213 28-758 limits assumed): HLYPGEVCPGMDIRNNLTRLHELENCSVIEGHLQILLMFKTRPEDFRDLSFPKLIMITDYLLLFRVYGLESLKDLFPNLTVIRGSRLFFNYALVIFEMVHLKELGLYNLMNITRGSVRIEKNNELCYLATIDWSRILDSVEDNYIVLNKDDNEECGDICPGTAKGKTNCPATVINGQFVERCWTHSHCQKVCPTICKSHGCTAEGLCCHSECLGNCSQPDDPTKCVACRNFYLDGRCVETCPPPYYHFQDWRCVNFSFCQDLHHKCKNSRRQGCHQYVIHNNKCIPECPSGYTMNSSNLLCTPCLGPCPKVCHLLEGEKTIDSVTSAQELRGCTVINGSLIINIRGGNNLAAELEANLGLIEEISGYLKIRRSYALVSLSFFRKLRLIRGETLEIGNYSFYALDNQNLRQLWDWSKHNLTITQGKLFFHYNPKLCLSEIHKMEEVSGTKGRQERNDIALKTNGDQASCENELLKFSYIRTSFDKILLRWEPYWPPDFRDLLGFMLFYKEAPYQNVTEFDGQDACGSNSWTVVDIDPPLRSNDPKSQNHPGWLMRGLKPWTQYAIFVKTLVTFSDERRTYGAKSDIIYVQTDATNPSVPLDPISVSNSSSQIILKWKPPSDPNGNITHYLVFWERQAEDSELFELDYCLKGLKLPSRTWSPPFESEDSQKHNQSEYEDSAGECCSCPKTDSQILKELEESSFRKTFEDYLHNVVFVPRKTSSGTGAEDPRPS
Chain of Insulin receptor (Homo sapiens) (P06213 763-1382 limits assumed): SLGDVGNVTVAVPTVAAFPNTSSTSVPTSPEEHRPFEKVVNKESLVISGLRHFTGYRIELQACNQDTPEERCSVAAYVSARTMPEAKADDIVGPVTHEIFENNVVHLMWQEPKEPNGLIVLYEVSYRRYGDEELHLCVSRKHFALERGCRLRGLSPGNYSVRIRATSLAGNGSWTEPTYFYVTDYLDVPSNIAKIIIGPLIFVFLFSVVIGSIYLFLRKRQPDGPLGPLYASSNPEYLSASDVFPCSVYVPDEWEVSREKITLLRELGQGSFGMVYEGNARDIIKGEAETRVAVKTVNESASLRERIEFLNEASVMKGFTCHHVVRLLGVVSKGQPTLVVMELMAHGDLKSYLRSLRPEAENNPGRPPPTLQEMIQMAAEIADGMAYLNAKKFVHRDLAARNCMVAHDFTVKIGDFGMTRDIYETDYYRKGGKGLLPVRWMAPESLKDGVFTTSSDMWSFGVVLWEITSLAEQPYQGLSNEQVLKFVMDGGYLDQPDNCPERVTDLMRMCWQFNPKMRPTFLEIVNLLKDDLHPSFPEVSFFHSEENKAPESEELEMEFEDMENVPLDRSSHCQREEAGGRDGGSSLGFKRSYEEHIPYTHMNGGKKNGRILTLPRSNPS

For the compound `Nc1ncnc2c1c(-c1ccc(Oc3ccccc3)cc1)cn2C1CCCC1`, the residual activity in [1] is 54%; in [2], 76%; in experiment [3], 72%; in experiment [4], 100%; in [5], 58%; in experiment [6], 104%. The values for the residual activity in experiment [7], in [8] and in experiment [9] were 103%, 91% and 96%, respectively.
